Source: the supplement of paper PMC10849652
The full data set covers some 7,900 targets. This sample favours those with a hit. About 0.6% of all pairs of compound and target were hits.

Compound: C#Cc1cccc(Nc2ncnc3cc(OCCOC)c(OCCOC)cc23)c1 [erlotinib]
Assay: log2 fold change, soluble protein after heating vs DMSO (PISA); higher = thermal stabilisation; K562 cells, 10 uM, 30 min; active = over 0.2 and 3.5 SD of the protein, either way, in both replicates (recomputed)
Summary of the method: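 Soluble protein was defined as the supernatant after 21,000xg for 90 min. It came from K562 cells at 2×10^6 cells/mL given 10 μM compound for 30 min, heated in aliquots for 3 min across 48°C-58°C, pooled, and extracted in PBS with 0.5% NP-40 at 4°C, and was quantified by TMTpro 16plex LC-MS/MS with equalised channel sums. Thermal stability against control samples, from duplicates, is reported as log2 fold change.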

Chain of UniProt Q96H55 (Q96H55 whole entry, looked up): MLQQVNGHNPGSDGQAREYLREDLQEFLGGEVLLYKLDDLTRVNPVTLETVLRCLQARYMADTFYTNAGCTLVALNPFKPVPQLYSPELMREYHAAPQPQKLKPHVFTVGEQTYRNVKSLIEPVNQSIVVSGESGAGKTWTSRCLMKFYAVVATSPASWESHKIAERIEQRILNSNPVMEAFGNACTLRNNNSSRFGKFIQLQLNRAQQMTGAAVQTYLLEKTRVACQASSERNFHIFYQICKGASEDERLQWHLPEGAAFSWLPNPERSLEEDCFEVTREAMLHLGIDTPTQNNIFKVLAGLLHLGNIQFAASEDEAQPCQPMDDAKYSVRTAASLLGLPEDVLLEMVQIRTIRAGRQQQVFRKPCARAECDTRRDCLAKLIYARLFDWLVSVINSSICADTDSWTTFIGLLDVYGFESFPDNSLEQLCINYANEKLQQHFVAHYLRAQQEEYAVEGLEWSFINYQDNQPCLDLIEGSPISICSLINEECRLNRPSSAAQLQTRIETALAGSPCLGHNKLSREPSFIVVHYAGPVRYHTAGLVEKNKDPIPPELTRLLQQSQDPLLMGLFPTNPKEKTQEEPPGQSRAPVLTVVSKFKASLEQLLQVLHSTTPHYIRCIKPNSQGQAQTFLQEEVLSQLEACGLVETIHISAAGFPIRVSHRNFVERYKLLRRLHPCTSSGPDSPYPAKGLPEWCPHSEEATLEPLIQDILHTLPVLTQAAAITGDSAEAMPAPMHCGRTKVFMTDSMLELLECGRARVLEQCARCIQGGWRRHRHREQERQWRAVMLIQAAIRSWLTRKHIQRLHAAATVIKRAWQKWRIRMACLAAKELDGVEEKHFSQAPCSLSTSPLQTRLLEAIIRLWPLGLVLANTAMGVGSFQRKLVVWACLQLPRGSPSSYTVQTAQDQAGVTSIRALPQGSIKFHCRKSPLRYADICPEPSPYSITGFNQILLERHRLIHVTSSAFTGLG
Chain of UniProt Q68DK7 (Q68DK7 whole entry, looked up): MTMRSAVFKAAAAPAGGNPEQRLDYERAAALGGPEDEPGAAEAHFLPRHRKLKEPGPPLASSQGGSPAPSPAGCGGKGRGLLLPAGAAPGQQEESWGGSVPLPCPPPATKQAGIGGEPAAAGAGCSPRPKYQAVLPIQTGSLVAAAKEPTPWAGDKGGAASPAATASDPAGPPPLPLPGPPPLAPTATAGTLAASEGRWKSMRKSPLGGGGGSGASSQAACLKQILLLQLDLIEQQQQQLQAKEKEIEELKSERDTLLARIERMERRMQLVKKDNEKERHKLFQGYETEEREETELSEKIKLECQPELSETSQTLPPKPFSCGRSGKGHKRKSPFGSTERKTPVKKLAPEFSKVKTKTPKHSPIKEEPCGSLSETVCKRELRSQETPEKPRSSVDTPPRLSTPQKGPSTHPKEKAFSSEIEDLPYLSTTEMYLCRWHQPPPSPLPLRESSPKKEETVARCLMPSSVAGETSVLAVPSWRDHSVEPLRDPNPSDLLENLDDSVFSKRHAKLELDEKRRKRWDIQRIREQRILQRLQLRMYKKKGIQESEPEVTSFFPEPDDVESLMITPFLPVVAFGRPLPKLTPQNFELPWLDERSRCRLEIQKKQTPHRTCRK
Chain of UniProt Q9Y2X3 (Q9Y2X3 whole entry, looked up): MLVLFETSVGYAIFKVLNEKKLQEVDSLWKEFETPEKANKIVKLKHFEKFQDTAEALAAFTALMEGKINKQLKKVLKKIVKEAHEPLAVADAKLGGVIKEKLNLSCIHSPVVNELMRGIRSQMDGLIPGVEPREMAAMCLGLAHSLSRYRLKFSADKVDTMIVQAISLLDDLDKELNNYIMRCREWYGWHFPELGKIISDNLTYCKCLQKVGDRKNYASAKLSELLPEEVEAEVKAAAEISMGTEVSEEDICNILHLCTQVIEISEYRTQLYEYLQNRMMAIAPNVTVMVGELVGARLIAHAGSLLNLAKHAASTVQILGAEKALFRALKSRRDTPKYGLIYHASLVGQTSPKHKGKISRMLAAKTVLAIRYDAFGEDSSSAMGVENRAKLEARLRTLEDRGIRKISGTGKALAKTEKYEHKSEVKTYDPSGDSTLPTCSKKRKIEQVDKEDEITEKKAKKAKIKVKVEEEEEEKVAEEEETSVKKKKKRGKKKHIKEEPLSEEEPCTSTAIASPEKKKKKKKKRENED
Chain of UniProt Q9Y2I1 (Q9Y2I1 whole entry, looked up): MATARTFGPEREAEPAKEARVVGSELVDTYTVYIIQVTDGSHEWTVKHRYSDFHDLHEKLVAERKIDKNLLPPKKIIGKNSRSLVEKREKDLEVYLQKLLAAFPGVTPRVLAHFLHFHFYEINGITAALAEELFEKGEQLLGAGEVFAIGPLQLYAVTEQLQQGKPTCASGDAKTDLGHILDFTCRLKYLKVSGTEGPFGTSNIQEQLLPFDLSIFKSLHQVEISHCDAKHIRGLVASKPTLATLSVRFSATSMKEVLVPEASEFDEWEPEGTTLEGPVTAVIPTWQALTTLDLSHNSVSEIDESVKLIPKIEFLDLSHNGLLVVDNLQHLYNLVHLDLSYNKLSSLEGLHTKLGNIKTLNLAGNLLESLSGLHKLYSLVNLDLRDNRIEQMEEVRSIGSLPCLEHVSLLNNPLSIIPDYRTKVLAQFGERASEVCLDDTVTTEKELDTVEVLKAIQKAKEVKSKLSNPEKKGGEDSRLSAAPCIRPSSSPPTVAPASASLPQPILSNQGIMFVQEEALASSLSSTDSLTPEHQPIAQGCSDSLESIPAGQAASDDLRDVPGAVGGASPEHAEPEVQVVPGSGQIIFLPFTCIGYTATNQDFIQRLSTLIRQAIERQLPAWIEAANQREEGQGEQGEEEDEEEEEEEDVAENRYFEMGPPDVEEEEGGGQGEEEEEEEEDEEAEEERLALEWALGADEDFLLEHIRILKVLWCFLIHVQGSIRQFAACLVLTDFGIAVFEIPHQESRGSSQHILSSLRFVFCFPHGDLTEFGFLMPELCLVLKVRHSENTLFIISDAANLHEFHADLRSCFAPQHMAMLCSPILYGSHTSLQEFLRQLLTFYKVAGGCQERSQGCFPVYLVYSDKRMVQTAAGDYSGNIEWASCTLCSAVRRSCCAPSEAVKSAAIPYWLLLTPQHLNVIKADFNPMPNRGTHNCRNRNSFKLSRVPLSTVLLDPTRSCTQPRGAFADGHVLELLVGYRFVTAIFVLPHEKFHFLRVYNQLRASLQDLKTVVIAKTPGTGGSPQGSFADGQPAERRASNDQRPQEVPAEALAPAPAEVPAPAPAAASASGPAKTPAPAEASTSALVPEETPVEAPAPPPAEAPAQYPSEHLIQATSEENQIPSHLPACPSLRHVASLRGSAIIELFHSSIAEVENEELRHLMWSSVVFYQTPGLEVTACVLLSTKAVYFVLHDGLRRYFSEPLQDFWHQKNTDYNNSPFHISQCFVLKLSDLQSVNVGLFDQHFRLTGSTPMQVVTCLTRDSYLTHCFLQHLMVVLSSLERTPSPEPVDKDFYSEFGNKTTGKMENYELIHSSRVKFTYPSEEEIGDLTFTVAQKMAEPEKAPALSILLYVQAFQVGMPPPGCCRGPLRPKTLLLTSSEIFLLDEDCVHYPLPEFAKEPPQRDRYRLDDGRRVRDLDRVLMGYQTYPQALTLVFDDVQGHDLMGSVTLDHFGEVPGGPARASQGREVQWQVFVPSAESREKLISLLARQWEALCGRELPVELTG
Chain of UniProt Q9Y6R0 (Q9Y6R0 whole entry, looked up): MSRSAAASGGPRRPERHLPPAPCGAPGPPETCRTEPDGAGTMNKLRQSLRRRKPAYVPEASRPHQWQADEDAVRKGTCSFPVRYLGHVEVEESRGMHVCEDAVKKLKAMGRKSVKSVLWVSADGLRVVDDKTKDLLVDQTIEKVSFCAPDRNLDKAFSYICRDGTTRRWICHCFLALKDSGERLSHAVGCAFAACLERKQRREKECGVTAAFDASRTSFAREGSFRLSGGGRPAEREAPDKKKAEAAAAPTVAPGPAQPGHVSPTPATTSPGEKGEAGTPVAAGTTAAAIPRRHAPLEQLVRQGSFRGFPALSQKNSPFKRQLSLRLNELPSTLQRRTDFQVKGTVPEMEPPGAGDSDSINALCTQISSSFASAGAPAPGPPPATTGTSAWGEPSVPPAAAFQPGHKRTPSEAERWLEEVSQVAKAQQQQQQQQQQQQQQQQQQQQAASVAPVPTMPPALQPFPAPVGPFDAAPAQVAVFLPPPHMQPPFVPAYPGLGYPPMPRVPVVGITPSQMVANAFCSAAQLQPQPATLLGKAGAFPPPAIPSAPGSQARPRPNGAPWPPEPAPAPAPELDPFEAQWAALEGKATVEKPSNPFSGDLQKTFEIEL
Chain of UniProt Q9HBL8 (Q9HBL8 whole entry, looked up): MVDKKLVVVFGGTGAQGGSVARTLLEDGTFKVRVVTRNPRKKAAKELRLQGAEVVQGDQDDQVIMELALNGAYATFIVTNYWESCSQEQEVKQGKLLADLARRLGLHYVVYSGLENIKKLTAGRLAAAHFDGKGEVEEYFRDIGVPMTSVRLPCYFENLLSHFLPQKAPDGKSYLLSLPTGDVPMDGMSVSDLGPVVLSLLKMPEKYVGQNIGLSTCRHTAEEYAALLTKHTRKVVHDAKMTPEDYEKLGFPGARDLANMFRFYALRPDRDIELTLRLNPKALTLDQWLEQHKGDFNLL
Chain of UniProt Q92692 (Q92692 whole entry, looked up): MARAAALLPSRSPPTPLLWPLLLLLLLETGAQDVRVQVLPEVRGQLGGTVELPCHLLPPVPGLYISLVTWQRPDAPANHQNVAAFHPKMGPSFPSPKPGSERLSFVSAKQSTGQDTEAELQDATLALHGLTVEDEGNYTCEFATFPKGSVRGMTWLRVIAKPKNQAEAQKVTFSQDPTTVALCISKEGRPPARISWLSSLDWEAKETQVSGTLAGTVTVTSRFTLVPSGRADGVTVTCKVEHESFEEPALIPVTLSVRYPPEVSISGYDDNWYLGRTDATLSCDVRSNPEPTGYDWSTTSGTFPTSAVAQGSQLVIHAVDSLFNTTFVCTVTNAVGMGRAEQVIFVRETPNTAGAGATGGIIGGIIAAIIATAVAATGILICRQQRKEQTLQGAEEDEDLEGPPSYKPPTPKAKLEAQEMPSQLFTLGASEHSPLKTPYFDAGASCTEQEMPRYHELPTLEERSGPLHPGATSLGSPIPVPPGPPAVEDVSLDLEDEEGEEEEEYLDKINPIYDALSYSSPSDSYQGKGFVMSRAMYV

log2 fold change, inactive:
NDUFB7 (UniProt P17568) -0.027
MRPL50 (UniProt Q8N5N7) -0.107
NOP58 (UniProt Q9Y2X3) -0.013
MRPS31 (UniProt Q92665) 0.003
NME7 (UniProt Q9Y5B8) 0.166
NUMBL (UniProt Q9Y6R0) -0.001
NME2P1 (UniProt O60361) 0.147
OTUD6B (UniProt Q8N6M0) 0.053
NDUFA4 (UniProt O00483) -0.134
NUP160 (UniProt Q12769) 0.001
MTHFS (UniProt P49914) 0.01
NELFB isoform 2 (UniProt Q8WX92) 0.046
NISCH (UniProt Q9Y2I1) 0.141
MRPS16 (UniProt Q9Y3D3) -0.126
NCAPH (UniProt Q15003) 0.201
NELFA (UniProt Q9H3P2) 0.21
MSL1 (UniProt Q68DK7) 0.185
MSH3 (UniProt P20585) 0.009
NRGN (UniProt Q92686) 0.066
NEU1 (UniProt Q99519) 0.001
NUCKS1 (UniProt Q9H1E3) 0.045
NMRAL1 (UniProt Q9HBL8) 0.239
MTOR (UniProt P42345) 0.015
NAA11 (UniProt Q9BSU3) -0.023
MRPS22 (UniProt P82650) -0.052
NOSIP (UniProt Q9Y314) 0.062
NR2C2AP isoform 2 (UniProt Q86WQ0) 0.032
OSTC (UniProt Q9NRP0) 0.021
NECTIN2 isoform 2 (UniProt Q92692) -0.151
MRPS6 (UniProt P82932) 0.001
MKRN2 (UniProt Q9H000) -0.038
MYO19 (UniProt Q96H55) 0.032
OTUD4 (UniProt Q01804) -0.032
MSH2 (UniProt P43246) 0.038
MINK1 (UniProt Q8N4C8) -0.05
MIS12 (UniProt Q9H081) 0.103
NA, A0A096LPI6 -0.009
MMS19 isoform 8 (UniProt Q96T76) -0.01
